High-throughput results: PubChem BioAssay, National Center for Advancing Translational Sciences (NCATS)
Sampled rows, rich in hits. Any-hit rate of the full collection: about 7.9%.
HT1080NT lethal: kills 2HG-producing HT-1080-NT fibrosarcoma cells. HT-1080-NT fibrosarcoma viability, CellTiter-Glo ATP luminescence, 48 h. Potency, µM (highest dose often 46.1 µM), for the others: top-dose activity, negative = less viability, most hits filed as cytotoxic. 1.6% of 360,000 active. AID 686970;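 further: NT is the 2HG producing partner of a matched IDH1 knockdown line; 0% = DMSO-treated cells and -100% = media-only wells without cells; nearly all actives have a fitted effect of over 55% in size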
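Viability by CellTiter-Glo luminescence after 48 h compound exposure at 37C of HT-1080-NT cells (750/well, RPMI, 5% FBS). % activity scaled between DMSO wells and medium-only wells, then curve-fitted and categorized by curve class.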
HT1080 IDH1KD tx: kills HT-1080 cells with IDH1 knockdown. HT-1080 IDH1 knockdown viability, ATP luminescence, 48 h. Potency, µM (top dose mostly 46.1 µM), without a hit: at the highest dose activity, negative = toxicity, most hits filed as cytotoxic. 2% of 360,000 active;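 further: 0% = DMSO wells and -100% = cell-free medium wells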
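Assay cells: HT-1080 with IDH1 knockdown, 750 per well, RPMI/5% FBS. Exposure: 48 h at 37 °C following 2 h pre-incubation. Read: CellTiter-Glo luminescence; fitted concentration-response, curve class assigned.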
SW480 rereplic: DNA re-replication induction in SW480 cells; SW480 DNA re-replication, Hoechst DNA content imaging, 48 h; Potency, µM (series often up to 46.1 µM), without a hit: at the highest dose re-replication activation, usual class: activators; 1.8% of 340,000 active; further: % of control where 0% means no effect; nearly all actives have a fitted effect of over 55% in size
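Image-based read-out: total Hoechst fluorescence of nuclei (405 nm excitation, 500-530 nm emission), with hits raising the fraction of high-intensity nuclei. SW480 colon cells incubated 48 hr with compounds at 37 C.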
KB-3-1 tox: kills parental KB-3-1 adenocarcinoma cells; KB-3-1 viability, CellTiter-Glo ATP luminescence, 72 h; Potency, µM (titrated, usually from 46.1 µM), most hits filed as cytotoxic; 1.4% of 400,000 active; AID 1347075; further: on the % scale 0 is the no-effect control and ±100 the full control effect; nearly all actives have a fitted effect of over 60% in size
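KB-3-1 cells, DMEM (no phenol red) + 10% FBS; compound by pin transfer, 72 h, 37 °C. Readout: CellTiter-Glo luminescence after 10 min. Data normalized, curve-fitted.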
MCF10A rereplic: induces DNA re-replication in MCF 10a normal breast cells | Potency, µM (top dose mostly 46.1 µM), inactives show top-dose activity, positive = re-replication, actives largely listed as activators | 2.9% of 350,000 active | MCF 10A DNA re-replication, Hoechst nuclear intensity, 48 h; further: % of control where 0% means no effect; nearly all actives have a fitted effect of over 50% in size
KB-V1 cytotox: kills drug-selected multidrug resistant KB-V1 cells. KB-V1 MDR cells viability, CellTiter-Glo, 72 h. 3.4% of 400,000 active. Potency, µM (series often up to 46.1 µM), most hits filed as cytotoxic. AID 1347076; further: on the % scale 0 is the no-effect control and ±100 the full control effect; nearly all actives have a fitted effect of over 60% in size
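Cytotoxicity toward P-gp-expressing KB-V1 cells was determined as loss of CellTiter-Glo luminescence after 72 h at 37 degrees C. Compounds were tested in quantitative HTS format across a concentration range, with curves fitted to normalized data.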
* marks the source's active call; other numbers are inactive results; i = inactive; ? = inconclusive; nt = no result given; [ ] = dose if it differs, or a comment. The call rests on the fitted dose curve; in most records, active means well fitted curve in the direction sought with a large enough effect; inconclusive means small, poorly fitted or top-dose-only effect, or another doubt; inactive means no such curve, though single readings can be large; an effect the other way counts as inactive or inconclusive. Potency means the concentration at half of the fitted maximal effect.

SMILES	HT1080NT lethal	HT1080 IDH1KD tx	SW480 rereplic	KB-3-1 tox	MCF10A rereplic	KB-V1 cytotox
O=C(CSc1ccc(Br)cc1)NCC(c1cccs1)N1CCOCC1 (stereo not given)	-7%	-10%	3%	16µM*	10%	?
Cc1ccc(CNC(=O)c2cnc3c(-c4ccccc4)c(C)nn3c2C)o1	nt	nt	nt	i	nt	i
Fc1ccc(N2CCN(c3nc4ccccc4c4nc(-c5cccnc5)nn34)CC2)cc1	nt	nt	nt	i	nt	i
CC(C)c1ccc(NC(=O)CS(=O)(=O)c2cccc3nsnc23)cc1	nt	nt	nt	i	nt	i
COc1ccc(/C=C2/Sc3ccc(C(=O)NCCCN4CCOCC4)cc3NC2=O)cc1OC	?	21µM*	21µM*	?	18µM*	i
Cc1oc2ccc(OS(C)(=O)=O)cc2c1C(=O)OC(C)C	-5%	-13%	1%	i	-11%	13µM*
CCSc1nnc(NC(=O)CSc2nc3c(c(=O)n2C)SC(C)C3)s1 (stereo not given)	20%	1%	3%	i	-4%	2.9µM*
Cc1ccc(CCNC(=O)Cn2ncc3c([nH]c4ccc(C)cc43)c2=O)cc1	nt	nt	nt	i	nt	i
O=C(NCc1ccco1)c1cc2ccc(O)cc2oc1=O	?	?	?	?	5.8µM*	i
CCOc1cnn(-c2ccccc2)c(=O)c1Cl	?	16µM*	6%	i	26µM*	i
COc1ccc(NC(=O)[C@H]2O[C@@H]3OC(C)(C)O[C@@H]3[C@H]3OC(C)(C)O[C@H]32)c(OC)c1	nt	nt	nt	i	nt	i
Cc1ccc2c(c1)N(C(=O)N1CCC(C(=O)NC3CCCCCC3)CC1)CC(C)O2 (stereo not given)	nt	nt	nt	i	nt	i
ClCCn1c(CCl)nc2ccc(Cl)cc21	-13%	-1%	nt	i	nt	i
CN(C)CC(O)c1ccc(C=Cc2ccc(Cl)cc2)cc1 (stereo not given)	-5%	5.8µM*	4%	?	?	?
COc1ccc(NC(=O)c2cc(-c3ccccn3)nc3c(C)cc(C)cc23)c(C)c1	-4%	-2%	?	nt	10µM*	nt
O=C(Cc1ccccc1)Nc1sc2c(c1C(=O)Nc1ccccc1Cl)CCCC2	nt	nt	nt	i	nt	?
COc1cc(NC(=O)CSc2ncc(S(=O)(=O)c3ccc(Br)cc3)c(=O)[nH]2)cc(OC)c1	nt	nt	nt	i	nt	i
COc1ccc2c(c1)N(C[C@H](C)CN(C)C)c1ccccc1S2	23µM*	21µM*	?	i	-1%	?
CCCC(=O)NC(c1cccs1)c1cc([N+](=O)[O-])c2cccnc2c1O (stereo not given)	-29%	?	?	?	?	?
CC(=O)Nc1ccc2cc3ccc(NC(C)=O)cc3nc2c1	?	?	-4%	23µM*	-8%	i
COc1ccccc1NC(=O)C1=C(C)Nc2ncnn2C1c1ccc[nH]1 (stereo not given)	nt	nt	nt	i	nt	i
COc1ccc(S(=O)(=O)N2CCN(CCC(=O)Nc3ccc(F)cc3)CC2)cc1	-1%	-2%	?	?	8%	5.2µM*
COc1ccc(/C=C/C(=O)c2ccccc2)cc1Cn1nnc2ccccc21	?	?	?	i	12µM*	21µM*
Cc1ccccc1Cn1c(=O)n(CCCCC(=O)NCCc2ccccc2)c(=O)c2ccccc21	nt	nt	nt	i	nt	i
CCc1ccc(OCc2n[nH]c(=S)n2C(C)CCCC(C)C)cc1 (stereo not given)	-12%	-26%	-3%	i	13µM*	i
SMILES	HT1080NT lethal	HT1080 IDH1KD tx	SW480 rereplic	KB-3-1 tox	MCF10A rereplic	KB-V1 cytotox
CC(C)(C)c1ccc(OCc2ccc(C(=O)N/N=C/c3ccc(O)c(O)c3)cc2)cc1	26µM*	?	2%	?	?	?
COc1ccc(/C=C/C(=O)Nc2cc(C)nn2-c2nc3ccccc3n2Cc2cccc([N+](=O)[O-])c2)cc1	2%	1%	?	?	0%	?
Cc1ccc2[nH]c3ccccc3c(=O)c2c1	-11%	-22%	?	i	16µM*	i
Cc1ccc(Cl)c2sc(NC(=O)C3=COCCO3)nc12	-16%	-10%	-1%	i	?	i
CCN(CC)S(=O)(=O)c1ccc(N2CCN(c3cccc(OC)c3)CC2)c([N+](=O)[O-])c1	-3%	?	-6%	i	1%	2.9µM*
CC1CCCC(NC(=S)NC(=O)c2ccco2)C1C (stereo not given)	-6%	-10%	-3%	i	18%	18µM*
COc1cc(C2CC(=O)N(c3ccc(C)c(Cl)c3)C3=C2C(=O)OC3)cc(OC)c1OC (stereo not given)	nt	nt	nt	i	nt	i
Cc1cc(NC(=O)/C=C/c2ccc(F)cc2)n(-c2nc3ccccc3[nH]2)n1	-13%	-3%	2%	i	?	i
CS(=O)(=O)c1ccc(C(=O)N2CCN(Cc3ccccc3)CC2)cc1	14%	0%	-3%	i	3%	i
CSc1ccccc1NC(=O)CSCc1nc2sc(C)c(C)c2c(=O)[nH]1	2%	3%	-26%	i	2.3µM*	i
COc1ccc2c(c1)c1c(c(=O)n(-c3ccc(F)c(Cl)c3)c(=O)n1CC(N)=O)n2C	nt	nt	nt	i	nt	i
O=[N+]([O-])c1ccc(/C=N/n2c(CO)nc3ccccc32)s1	?	?	3.3µM*	?	14%	i
CCc1cccc(NS(=O)(=O)c2ccc3c(c2)CC(C)N3C(=O)C2CC2)c1 (stereo not given)	nt	nt	nt	?	nt	13µM*
Cc1c(P(=S)(c2ccccc2)c2ccccc2)[n+]2ccccc2n1CCc1ccccc1	nt	nt	nt	13µM*	nt	i
COc1cc(C2C(c3ccccc3)C(c3cc(OC)cc(=O)o3)C2c2ccccc2)oc(=O)c1 (stereo not given)	-2%	-9%	6%	i	?	6.5µM*
CC(NCc1ccc2c(c1)OCO2)c1ccccc1 (stereo not given)	-2%	-3%	6%	i	-7%	i
O=C(CCC1N=C2c3ccccc3N=C(SCc3ccc(Cl)cc3)N2C1=O)NC1CCCCC1 (stereo not given)	nt	nt	nt	i	nt	i
CC(C)NC(=O)C1(C)CCCN1C/C=C/c1ccccc1 (stereo not given)	17%	-3%	nt	i	nt	i
Cn1c(=O)c2[nH]c(CCC3CCCC3)nc2n(C)c1=O	1%	1%	-2%	i	-2%	23µM*
